A selection follows.
aSyn 5UTR act = Activators via SNCA 5'UTR binding, MLPCN | alpha-synuclein 5'UTR reporter, activators screen | activity score, % (tested at 7.5 µM), hits read low | 300,000 compounds, 7.1% hits; in the data active = activity score below about -60%
* = called active by the depositor.

SMILES | aSyn 5UTR act
COc1cccc(/C=N/NC(=O)C(=O)Nc2ccccc2OC(F)(F)C(F)F)c1O | 71
O=C(NNC(=O)c1ccccc1F)c1cccc(-n2cccc2)c1 | -74*
CC1OC(Nc2ccc(N=Nc3ccccc3)cc2)C(O)C(O)C1O (stereo not given) | -63*
COc1ccc(-n2nc([N+](=O)[O-])c(=NCCC3=CCCCC3)n2O)cc1 | -82*
CCCCCCc1ccc(N2C[C@H](C)[C@@H](CC(=O)NCc3ccccc3)C2=O)cc1 | -82*
C/C(=N/NC(=O)c1ccc(C)s1)c1ccncc1 | -87*
CC(C)N1C(=O)S/C(=C\c2ccc(-c3ccc(Cl)c(C(=O)O)c3)o2)C1=O | -128*
Cc1ccc(-c2nc3ccccc3s2)cc1S(=O)(=O)N1CCCC1 | -63*
CC(=O)c1ccc(NC(=O)c2ccn(C(=O)OCC(C)C)n2)cc1 | -86*
COc1cccc(C(=O)Nc2cc3c(cc2C(C)=O)OCCO3)c1 | -72*
CCN1CCN(Cc2ccc(NC(=O)c3ccc(C)c(NC(=O)c4c[nH]c5cc(C(F)(F)F)ccc5c4=O)c3)cc2C(F)(F)F)CC1 | 113
CCOC(=O)c1sc(N/N=C/c2cccc(C)c2)nc1C | -175*
COC(=O)N/N=C/c1ccc([N+](=O)[O-])s1 | -142*
CC(C)(C)C(=O)NC(=S)Nc1ccc(F)cc1 | -84*
O=C(Nc1ccc2c(c1)OCO2)c1cccc(Cl)c1 | -148*
O=C(OCCc1ccccc1)c1cc(O)c(O)c(O)c1 | -105*
CC(C)Sc1nnc(NC(=O)c2ccco2)s1 | -64*
COc1ccc(NC(=O)c2sccc2C)c([N+](=O)[O-])c1 | -184*
COc1ccccc1C(=O)Nc1ccc2c(c1)CN(C(=O)CSC)CC2 | -109*
CCC(C)c1ccc(NC(=O)C/C(C)=N/NC(=O)c2cnccn2)cc1 (stereo not given) | -63*
CCN(CC)CCCNC1=C(Cl)C(=O)c2ccccc2C1=O | 76
Cc1sc(NC(=O)c2ccccc2F)c(CN2CCCCC2)c1C | -124*
CSc1cccc(NC(=O)c2cccc3cccnc23)c1 | -134*
COc1cc(NC(=S)NC(=O)c2c(OC)cccc2OC)ccc1NC(=O)c1cccs1 | -95*
CCOc1ccc(NC(=S)c2ccncc2)cc1 | -110*
SMILES | aSyn 5UTR act
CCOC(=O)c1c2c(n(C)c1C)C(=O)C(=O)c1ccc(Br)cc1-2 | 110
NS(=O)(=O)c1ccc(N/C=C\C(=O)c2cccc3ccccc23)cc1 | -65*
Cc1nc(N2CCN(C(=O)c3ccco3)CC2)nc2c1C(=O)CCC2 | -121*
COC(=O)c1ccc(CN2C(=O)NC3(CCCCC3)C2=O)cc1 | -124*
COc1cc(Cl)ccc1OCc1cc(C(=O)N(C)CCc2cnn(C)c2)no1 | -91*
CC(NC(=O)Nc1ccc(Br)cc1)C(C)(C)C (stereo not given) | -77*
CN(C)c1ccc(N=Nc2ccccc2C(=O)OCC(=O)NC2CCCC2)cc1 | -112*
Cn1cc(Cl)c(-c2nc3ccccc3[nH]2)n1 | -149*
N/C(=N\OC(=O)c1cccc(Cl)c1)c1ccncc1 | -87*
Cn1c(SCc2ccccc2)nnc1-c1ccco1 | -120*
N#C/C(=C\c1c(N2CCN(c3ccccc3)CC2)nc2ccccn2c1=O)C(N)=O | -71*
Cc1nc(NC(=O)c2cccc(-c3cc4ccccc4oc3=O)c2)ccc1Br | -81*
O=C(c1ccccc1)c1ccc(N2CCOCC2)c(F)c1 | -145*
COc1cccc(OCCNc2cc(N3CCOCC3)ccc2[N+](=O)[O-])c1 | -78*
Cn1c(CN2CCCCC2)nc2cc(NC(=O)c3ccccc3)ccc21 | -73*
O=C(Nc1nnc(C2CCCO2)s1)c1cccs1 (stereo not given) | -90*
O=C(Nc1ccccn1)c1cc2ccccc2cc1O | -104*
CN1CCCC1CCNc1ccc2c(=O)c3ccccc3oc2c1 (stereo not given) | -130*
O=C1/C(=C/c2ccccn2)SC(=S)N1CCc1ccccc1 | -159*
CC(C)(CO)NC(=O)c1ccc2c(c1)C(=O)c1ccccc1-2 | -96*
CCN(CC)C(=O)c1ccc(-c2cccs2)s1 | -73*
Oc1ccc(-c2csc(-c3cccnc3)n2)cc1O | -96*
CC1=NN(c2ccccc2)C(=O)/C1=C/c1cc2cc(C)ccc2nc1N1CCCCC1 | -107*
CC(C)(C)NCC(=O)N/N=C/c1ccc(OCc2ccccc2)cc1 | -72*
COc1ccccc1-c1cc(C(=O)NC2CCN(C)CC2)c2ccc(Cl)c(C)c2n1 | 101
SMILES | aSyn 5UTR act
O=C(Nc1nc2ccccc2s1)C1CCCO1 (stereo not given) | -132*
N#C/C(=C/c1ccccc1[N+](=O)[O-])c1nc(C2CC2)cs1 | -301*
O=C(COc1ccc(Br)cc1Cl)NC1CCCCC1 | -162*
O=C(Nc1ccccc1)C1=C[C@@H](c2ccc3c(c2)OCO3)C[C@@H](OCCCCO)O1 | -112*
CCCCS/C(N)=N/N=C/c1ccccc1O | -153*
COc1cccc(NC(=O)N2CCc3ccccc3C2)c1 | -104*
CCOC(=O)C1=C(Cc2ccc(C)cc2)C(=O)c2ccccc2C1=O | -65*
Cc1cc(NC(=O)Nc2ccc3c(ccn3C)c2)sn1 | -121*
c1coc(CNc2nc3ccccc3s2)c1 | -137*
COc1ccc(/C=N/NC(=O)c2cnccn2)cc1O | -63*
Clc1ccc2nc3c4ccccc4cnn3c2c1 | -160*
COc1ccc(C(=O)Cn2cnc3ccccc3c2=O)cc1 | -146*
Cn1nc(-c2ccccc2)cc1NC(=O)C1CCCCC1 | -70*
O=C(Cc1ccccc1)NC(=S)Nc1ccc2oc(-c3ccccc3F)nc2c1 | -187*
COc1cc2ccccc2cc1C(=O)Nc1nccs1 | -256*
CCOC(=O)NC1(Nc2ccc(C)cc2)Oc2ccccc2O1 | -100*
CCOC(=O)C1CCN(Cc2c(O)ccc3ccccc23)CC1 | -108*
COc1cc2[nH]c(-c3ccc(C)cc3)cc(=O)c2cc1OC | -75*
O=C(Nc1nc(COc2ccccc2)cs1)C1CCC1 | -103*
O=C1C(Cl)=C(NCCCN2CCOCC2)C(=O)N1CCc1ccccc1 | -126*
CCCCOc1ccccc1C1CC(=O)NC2=C1C(=O)CCC2 (stereo not given) | 94
C/C(=N\Nc1nncc2ccccc12)c1cccc(OC(F)F)c1 | -97*
C=CCn1c(O)c(N=NC(=S)Nc2cccc(C)c2)c2ccccc21 | 94
COc1ccc(-c2c(-c3cc(OC)c(OC)c(OC)c3)noc2C)cn1 | 76
C=CCN1N=C(/C=C/c2ccc(C)cc2)CCC1=O | -89*
SMILES | aSyn 5UTR act
CCOC(=O)C(C)On1c(-c2ccc(Cl)cc2)nc2ccc([N+](=O)[O-])cc21 (stereo not given) | -176*
Cc1ccc(CNC(=O)Nc2cccs2)cc1 | -115*
Oc1ccc(Nc2nc(-c3ccc4ccccc4c3)cs2)cc1 | -210*
Cc1cccc(NC(=O)c2cc3ccccc3c(=O)o2)n1 | -191*
COCCn1c(C)cc(C(=O)CSc2nc3ccccc3s2)c1C | 53
O=C(NCCSc1ccccc1)c1cccnc1 | -100*
COc1ccc(OCC(=O)C2CC2)c(C#N)c1 | -78*
CCOC(=O)c1[nH]c(C)c(C(=O)Nc2ccc(C)c(Cl)c2)c1C | -92*
Cc1ccc(-c2csc(NC(=O)CSC3=NCCS3)n2)cc1 | -99*
O=C(N/N=C/c1ccc(N2CCOCC2)cc1)c1ccccn1 | -103*
O=C(N/N=C/c1ccc2c(c1)OCO2)C(=O)Nc1ccccc1 | -84*

From PubChem BioAssay
